# Screening results from PubChem BioAssay.
# Most compounds without a hit are left out; they make up all but 7.5% or so of the library.
# Rab9 prom act: qHTS Assay for Rab9 Promoter Activators. Huh7 Rab9 promoter-luciferase reporter, luminescence, 24 h. Potency, µM (series often up to 9.22 µM), usual class: activators. 320,000 compounds, 2.8% hits. AID 485297, 2010; also: nearly all actives have a fitted effect of over 60% in size
#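 Huh7 cells stably carrying a Rab9 promoter-luciferase reporter, 1500 cells per well in OP-MEM I with 10% FBS, treated with compound 24 hours at 37C. Luciferase activity read by luminescence after 10 minutes with Amplite reagent.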
# ELG1 genotoxic: qHTS screen for small molecules that induce genotoxicity in human embryonic kidney (HEK293T) cells expressing luciferase-tagged ELG1; AID 504466, 2011; Potency, µM (series often up to 46 µM), usual class: activators; HEK293T ELG1-luciferase reporter, luminescence, 16 h; 330,000 compounds, 1.3% hits; also: nearly all actives have a fitted effect of over 60% in size
#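 Genotoxic stress is detected as increased luminescence from luciferase-tagged ELG1 in HEK293T cells, measured with ONE-Glo after a 16 hr treatment at 37 °C.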
# Luc counter: Counterscreen for Luciferase (Kinase-Glo TM) Inhibition; Luciferin 4-monooxygenase (Photuris pensylvanica), Q27757; Kinase-Glo luciferase, ATP luminescence, 8 min; Potency, µM (highest dose often 38.3 µM), most hits filed as inhibitors; 200,000 compounds, 0.28% hits; AID 1379, 2008; also: nearly all actives have a fitted effect of over 60% in size
#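 Substrate mix (final 50 mM imidazole pH 7.2, 50 mM KCl, 7 mM MgCl2, 10 uM ATP, 0.01% Tween 20, 0.05% BSA) plus pin-tool compound, then Kinase-Glo detection mix; 8 min ambient, luminescence read.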
# SMN2 splice up: qHTS Assay for Enhancers of SMN2 Splice Variant Expression; Potency, µM (doses to about 46.1 µM), usual class: activators; 210,000 compounds, 2.8% hits; HEK293 SMN2-luciferase splicing reporter, luminescence, 30-36 h; AID 1458, 2008; also: nearly all actives have a fitted effect of over 55% in size
#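 qHTS luciferase splicing reporter: luminescence rises when SMN2 exon 7 is included in transfected HEK293 cells. Compound exposure lasted 30-36 h at 37C, with 4.5 mM final sodium butyrate as control, followed by a ONE-Glo read.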
# NPC1 prom act: qHTS Assay for NPC1 Promoter Activators; Huh7 NPC1 promoter luciferase reporter, 24 h; Potency, µM (series often up to 9.22 µM), usual class: activators; 320,000 compounds, 2.4% hits; also: nearly all actives have a fitted effect of over 60% in size
#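 Stably transfected Huh7 (NPC1 promoter→luciferase), 1500 cells/well in Opti-MEM + 10% FBS, 2 h settle, then compound 24 h at 37 °C. Luminescence after 10 min with Amplite reagent.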
# FLuc counter: qHTS profiling assay for firefly luciferase inhibitor/activator using purifed enzyme and Km concentrations of substrates (counterscreen for miR-21 project); purified FLuc, Km substrates, luminescence inhibition; Potency, µM (highest dose often 57.5 µM), most hits filed as inhibitors; 360,000 compounds, 6.9% hits; also: nearly all actives have a fitted effect of over 55% in size
# Target sequence (P08659 whole entry, looked up): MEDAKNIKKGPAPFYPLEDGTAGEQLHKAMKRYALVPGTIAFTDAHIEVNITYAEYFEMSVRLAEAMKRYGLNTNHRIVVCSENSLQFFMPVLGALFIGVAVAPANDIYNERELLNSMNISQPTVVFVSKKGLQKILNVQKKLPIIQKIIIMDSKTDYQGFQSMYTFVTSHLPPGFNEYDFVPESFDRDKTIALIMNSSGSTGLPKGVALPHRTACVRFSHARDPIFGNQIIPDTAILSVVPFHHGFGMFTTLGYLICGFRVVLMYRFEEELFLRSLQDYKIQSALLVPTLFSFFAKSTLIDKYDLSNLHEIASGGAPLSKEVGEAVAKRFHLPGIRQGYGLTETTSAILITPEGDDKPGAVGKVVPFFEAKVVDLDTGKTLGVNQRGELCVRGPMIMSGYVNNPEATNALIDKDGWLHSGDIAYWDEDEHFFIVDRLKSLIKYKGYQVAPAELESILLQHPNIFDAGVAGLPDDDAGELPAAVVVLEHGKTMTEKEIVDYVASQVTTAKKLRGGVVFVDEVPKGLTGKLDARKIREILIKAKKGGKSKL
#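 Biochemical qHTS of compounds, final roughly 60 µM downward over six points, against 10 nM purified firefly luciferase using Km concentrations of substrates (10 uM D-luciferin, 10 uM ATP) in Tris acetate pH 7.5 buffer; luminescence output.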
# Numbers stand for hits; - = inactive; ? = inconclusive; . = no result shown; [ ] = another dose, or the depositor's remark. Calls follow the shape of the dose curve; as a rule, active = well fitted curve in the direction sought with a large enough effect; inconclusive = small, poorly fitted or top-dose-only effect, or another doubt; inactive = no such curve, though single readings can be large; an effect the other way counts as inactive or inconclusive.
SMILES,Rab9 prom act,ELG1 genotoxic,Luc counter,SMN2 splice up,NPC1 prom act,FLuc counter
N=c1oc2cc(O)ccc2cc1C(=O)Nc1ccc(Cl)cc1,3.2µM,?,.,.,2.2µM,3µM
N#C/C(=N\Nc1ccc(S(=O)(=O)N2CCCCCC2)cc1)C(N)=S,-,-,-,-,-,?
COc1cc(OC)cc(-c2cc3nc(C)c(CCC(=O)NC(C)CCc4ccco4)c(C)n3n2)c1 (stereo not drawn),-,-,-,-,-,-
CC(=O)Nc1cc(-c2ccc(Cl)cc2)[nH]n1,?,?,-,22µM,3.5µM,?
COCc1cc(=O)n2[nH]c(-c3ccc(C)cc3)cc2n1,-,14.6µM,-,-,-,12µM
O=C(NCCc1ccccc1)c1cnc2sccn2c1=O,3.55µM,?,-,12.6µM,?,16.9µM
NNc1nc(Nc2ccccc2)nc(Nc2ccccc2)n1,-,-,-,-,-,?
Cc1cc(NC(=O)Nc2ccc(Cl)cc2)no1,-,-,.,.,-,?
Cc1ccc2[nH]c(C(=O)N3CCC(C(N)=O)CC3)cc2c1,-,-,.,.,-,-
CCN(CC)C(=O)c1sc(NC(=O)c2cccs2)c(C#N)c1C,-,-,-,.,-,-
N#Cc1c(Cl)nsc1NC(=O)c1ccccc1,-,-,-,-,-,15µM
O=C(Nc1ccc(O)c(-c2nc3ccccc3s2)c1)C1=COCCO1,-,-,-,-,-,-
Cc1cc(C(=O)NCc2ccco2)on1,-,-,-,-,-,-
COC(=O)c1ccc(Nc2nc(-c3ccc(C)cc3)nc3ccccc23)cc1,.,.,.,-,.,?
CC(C)[C@H](NC(=O)c1ccco1)C(=O)N(C)Cc1ccc(C(F)(F)F)cc1,-,-,.,.,-,-
Cc1cc(C)c(NN=c2c(=O)c3ccccc3c2=O)c(C)c1,1.78µM,?,-,12.6µM,2.82µM,0.953µM
COc1ccc2oc(C(=O)OCC(=O)N(C)C3CCS(=O)(=O)C3)c(C)c2c1 (stereo not drawn),-,-,.,.,-,-
CC(/C=N/N1CCN(c2ccccc2)CC1)=C\c1ccco1,?,?,7.9µM,14µM,2µM,2.4µM
Cc1ccc(/C=N/Nc2nc3ccccc3[nH]2)s1,2.2µM,?,-,10µM,2.8µM,5.4µM
O=c1[nH]c(-c2ccc(O)cc2)nc2scc(-c3cccs3)c12,2µM,?,.,.,2.8µM,11µM
O=C(Nc1cccc(Cl)c1)c1cc(S(=O)(=O)N2CCCc3ccccc32)ccc1F,.,.,.,.,.,-
Nc1ccccc1C(=O)NNc1c2ccccc2nc2ccccc12,-,-,.,.,-,19µM
Cc1ccc(-c2nc3ccccn3c2NCc2ccc3c(c2)OCO3)cc1,?,-,-,?,?,12µM
Oc1ccc2ccccc2c1/C=N/n1cnnc1,-,-,-,-,-,-
Cc1ccc(C(=O)OCC(=O)N2CCC(C)CC2)cc1S(=O)(=O)N1CCCCC1,-,-,.,.,-,16.9µM
SMILES,Rab9 prom act,ELG1 genotoxic,Luc counter,SMN2 splice up,NPC1 prom act,FLuc counter
Cc1ccc(/C=C/C(=O)Nc2nc3ccccc3[nH]2)cc1,1.8µM,10µM,-,10µM,3.2µM,?
COc1cc(-c2nc(Cn3nnc(C(=O)Nc4ccc(C)cc4C)c3C)c(C)o2)cc(OC)c1OC,.,.,.,-,.,-
CCOc1ccccc1N1CSC2=C(C#N)C(c3c(OC)ccc4ccccc34)CC(=O)N2C1 (stereo not drawn),-,-,-,-,-,7.6µM
CN(CC(=O)Nc1ccc(N2CCOCC2)cc1)C(=O)CCc1cc(C(C)(C)C)c(O)c(C(C)(C)C)c1,-,-,.,.,-,?
CCNC(=O)/C=C/c1ccccc1[N+](=O)[O-],-,-,-,-,-,-
Cn1c(=O)c(=O)n(C)c2cc(NS(=O)(=O)c3ccc(Br)cc3)c(Cl)cc21,.,.,.,-,.,?
CN(C)S(=O)(=O)c1ccc(SCC(=O)Nc2ccc3c(c2)OCCO3)nc1,-,-,.,.,-,21.3µM
Cc1ccc(NC(=O)c2ccc(NC(=O)N3CCSc4nc(C)cc(C)c43)cc2)c(Cl)c1,.,.,.,.,.,-
Cc1cc(=O)oc2cc(OCC3CC(c4ccc(Cl)cc4)=NO3)ccc12 (stereo not drawn),-,-,-,-,-,?
Cc1cc(/C=N/NC(N)=O)c(C)n1-c1ccc(F)cc1,-,-,-,-,-,-
Cc1ccc(Cc2nc3ccccc3nc2SCC(=O)N2CCN(c3ccccc3F)CC2)cc1,.,.,.,.,.,-
Cc1cccc(C)c1OCC(=O)Nc1cccc(-c2nnc(-c3ccccc3)o2)c1,-,-,.,.,-,?
CCCC(=O)Nc1ccc2oc(-c3ccncc3)nc2c1,-,-,-,-,-,?
COC(=O)c1cccc(NC(=O)c2nn(C(C)C)c(=O)c3ccccc23)c1,-,-,-,-,-,-
CC(=O)c1sc(NC(=O)c2cc(=O)c3ccccc3o2)nc1C,3.2µM,?,-,11µM,2.5µM,7.6µM
CC1=C([N+](=O)[O-])C(c2ccccc2C(F)(F)F)NC(=O)N1C (stereo not drawn),-,-,.,.,-,-
COCCOCCn1c(/C=C/c2ccccc2)nc2ccccc21,1.4µM,?,?,13µM,1.4µM,1.7µM
O=C(CSc1nnc(Nc2ccccc2)s1)Nc1ccc(S(=O)(=O)N2CCOCC2)cc1,-,-,-,-,-,11µM
CC1CCN(c2ncnc3c2cnn3-c2ccccc2)CC1,0.63µM,1.5µM,-,13µM,0.89µM,2.1µM
CC(C)C(=O)Nc1cccc(NC(=O)c2cc3ccccc3o2)c1,?,?,-,18µM,?,6µM
CCOC(=O)C1CCCN(C(=O)c2cc(Nc3ccc(OC)cc3OC)nc3ccccc23)C1 (stereo not drawn),-,-,-,-,-,9.5µM
Cc1c(N=Cc2ccc(-c3ccc(Cl)cc3)o2)c(=O)n(-c2ccccc2)n1C,-,-,-,-,-,9.5µM
Nc1ccc(C(=O)Nc2nc3ccccc3s2)cc1,0.398µM,0.517µM,-,1.58µM,0.631µM,0.379µM
N#C/C(=C\c1ccc(OCCN2CCOCC2)cc1)C(=O)Nc1ccc(S(N)(=O)=O)cc1,-,-,.,.,-,-
O=C(NC(=S)Nc1ccccc1)c1cccs1,?,?,.,.,2µM,16.9µM
SMILES,Rab9 prom act,ELG1 genotoxic,Luc counter,SMN2 splice up,NPC1 prom act,FLuc counter
C(/C=C\c1ccccc1)=Nc1ccc2c(c1)Cc1ccccc1-2,.,.,-[7.66 µM],-[9.22 µM],.,.
O=C(CCC1CCCC1)Nc1cc(Cl)ccc1N1CCOCC1,-,-,.,.,-,-
COc1cc(/C=N/NC(=O)c2cccc(C(=O)N/N=C/c3ccc(O)c(OC)c3)n2)ccc1O,-[1.84 µM],-,.,.,-,0.85µM
Cc1ccc(NC(=O)/C=C/c2ccco2)nc1,-,4.1µM,-,14µM,?,6µM
COc1ccc(NS(=O)(=O)c2cc(N/C(=N\S(=O)(=O)c3ccccc3)c3ccc(F)cc3)ccc2Cl)cc1,-,-,-,-,-,-
O=C(N/N=C/c1cn(Cc2ccccc2)c2ccccc12)c1cc(O)cc(O)c1,-,-,.,.,-,24µM
O=C(Oc1ccc2c(c1)O/C(=C\c1ccncc1)C2=O)c1ccccc1,-,-,-,-,-,-
CCN=C1NN=C(c2cc(C)n(CCc3ccccc3)c2C)CS1,-,?,-,-,-,-
